Results: PubChem BioAssay (NCI)
Compounds without any hit were thinned out: in the full panel of roughly 83,000, 20% have a hit.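 96-well plates, one dose, 48 hours. Percent growth reported; active if below 10.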 Unmarked numbers belong to inactive results. Activity calls are given as the source filed them.

Legend:
Assay in all cases: NCI-60 one-dose screen, 48 h (100 = growth as untreated, 0 = no growth, -100 = all killed)
Settings in all cases: 10 µM
NCI-H23 lung = tested on: NCI-H23 lung
NCI-H226 lung = tested on: NCI-H226 lung
NCI-H322M lung = tested on: NCI-H322M lung
HOP-62 NSCLC = tested on: HOP-62 NSCLC
NCI-H460 lung = tested on: NCI-H460 lung
HOP-92 NSCLC = tested on: HOP-92 NSCLC
NCI-H522 lung = tested on: NCI-H522 lung
A549/ATCC NSCLC = tested on: A549/ATCC NSCLC
786-0 renal = tested on: 786-0 renal
COLO 205 colon = tested on: COLO 205 colon

SMILES | growth (NCI-H23 lung) | growth (NCI-H226 lung) | growth (NCI-H322M lung) | growth (HOP-62 NSCLC) | growth (NCI-H460 lung) | growth (HOP-92 NSCLC) | growth (NCI-H522 lung) | growth (A549/ATCC NSCLC) | growth (786-0 renal) | growth (COLO 205 colon)
CCCOCC(O)CNCCN (stereo not given) | 109% | 121% | 105% | 92.6% | 104% | 56.9% | 102% | 102% | 105% | 110%
Cc1cc(O)c(C2=NN(c3ccc(S(N)(=O)=O)cc3)C(c3ccc(N(C)C)cc3)C2)c(C)c1Cl (stereo not given) | 79.3% | 88.8% | 97.6% | 107% | 47.1% | 45.5% | 39.7% | 40.8% | 95.6% | 76.2%
Fc1ccc(Nc2ccnc(N3CCN(c4ccnc5cc(Cl)ccc45)CC3)n2)cc1 | 44.5% | 54% | 65.5% | 62.8% | 38% | -7.36% (active) | 43.4% | 25% | 37.1% | 34.7%
CCc1nn2c(-c3cc(OC)c(OC)c(OC)c3)c(-c3cc(OC)c(OC)c(OC)c3)nc2s1 | 87.9% | 92% | 81.6% | 40.8% | 97.1% | -15.2% (active) | 46% | 86% | 58.6% | 94.9%
CCOc1ccc(-n2cc(-c3ccc(N(C)C)cc3)[n+]3c2CCCCC3)cc1 | 0.183% (active) | 18.6% | 45.3% | 3.02% (active) | 5.52% (active) | -8.52% (active) | -0.392% (active) | 22.4% | 20.7% | -68.6% (active)
N#Cc1cnc2ccc(NCc3cnc[nH]3)cc2c1Nc1ccc(F)c(Cl)c1 | 78.8% | 88.2% | 1.96% (active) | 94.3% | 62.5% | 51.9% | 10.2% | 70.9% | 65.7% | 96.9%
CCN(CC)CCCOC(=O)Nc1ccccc1Cl | 108% | 108% | 129% | 112% | 115% | 94.9% | 102% | 107% | 98.9% | 118%
CC(=O)n1nc(C(=O)OC(C)(C)C)c2cc(F)c(F)cc21 | 101% | 105% | 102% | 99% | 102% | 83% | 83.2% | 95.9% | 97.5% | 103%
O=C(c1ccc(Cl)cc1)c1no[n+]([O-])c1C(=O)c1ccc(Cl)cc1 | 98.4% | 102% | 107% | 104% | 108% | 88.4% | -77.8% (active) | 104% | -34.5% (active) | 107%
S=C(Cc1ccc(-c2ccccc2)cc1)N1CCOCC1 | 104% | 91.7% | 96% | 93.6% | 103% | 83.1% | 89.8% | 90.9% | 93.6% | 103%
Fc1ccc2[nH]c3c(NCCCN4CCOCC4)ncnc3c2c1 | 83.2% | 62.2% | 53.6% | 32.7% | 54% | 63.9% | 58.1% | 54.5% | 24.1% | 53.4%
COc1cccc(-c2nnc(COc3ccc(-c4nc5ccccc5[nH]4)cc3OC)o2)c1 | 92.7% | 105% | 97.6% | 108% | 96.5% | 93.8% | 96.7% | 97.1% | 96.2% | 85.4%
COc1ccc(CSc2nc3cc(OC)c(OC)cc3c(=O)n2-c2ccc(OC)cc2OC)cc1 | 78.3% | 78.4% | 80.6% | 101% | 90.6% | 75.5% | 68.6% | 80.8% | 95.7% | 101%
Cn1c(=O)c2[nH]c(C(O)c3ccc(Cl)cc3)nc2n(C)c1=O (stereo not given) | 98.8% | 103% | 111% | 94.7% | 100% | 76.1% | 96.7% | 96.3% | 98.6% | 102%
Clc1cc(Cl)c(OCCCCCCN2CCNCC2)c(Cl)c1 | 53.9% | 94% | 78.3% | 77.6% | -39.8% (active) | -0.831% (active) | 55.1% | 53.8% | 23.1% | -71.3% (active)
Nc1ccc(C2=CC(c3ccc(Cl)cc3)N3C=CSC3=N2)cc1 (stereo not given) | -46.6% (active) | -71.4% (active) | -57.2% (active) | -63.8% (active) | -6.81% (active) | -22.7% (active) | -65.9% (active) | -39.3% (active) | -90.9% (active) | -85.1% (active)
Cc1nn2c(/C=C3/C(=O)Nc4ccc(Cl)cc43)c(-c3ccccc3)nc2s1 | 51.4% | 33.4% | 12.7% | -19.8% (active) | 25.7% | -5.92% (active) | 43.6% | 24.2% | 41.2% | 49.7%
COc1cc(Cn2c(-c3ccccc3)cc3c2-c2oncc2CC3)cc(OC)c1 | 23.7% | -3.31% (active) | 8.6% (active) | 60.5% | -0.835% (active) | 48.8% | -17.2% (active) | 23.3% | 37.6% | -29.6% (active)
Cc1ccc(NC(=O)/C=N/O)cc1C | 94.6% | 53.2% | 102% | 92.7% | 103% | 82.3% | 93% | 94% | 101% | 105%
O=C(CCCC(=O)N/N=C/c1cc(Cl)ccc1O)N/N=C\c1cc(Cl)ccc1O | 38.4% | 40.7% | 23.7% | 24.1% | 10.2% | 24.4% | 18.3% | 29.5% | 24.8% | 16.3%
Cc1[nH]nc2c(=S)[nH]c(=O)[nH]c12 | 103% | 94.3% | 103% | 105% | 105% | 87.9% | 98.7% | 100% | 97.3% | 109%
O=C(Nc1cccc(F)c1)Nc1cccc(Cl)c1 | 89.8% | 102% | 94.8% | 99.6% | 56% | 76.7% | 90.5% | 74.7% | 94.2% | 93.6%
COc1cccc(C2(C)Nc3ccccc3-c3nc4ccccc4n32)c1 (stereo not given) | 102% | 102% | 92% | 97.7% | 101% | 93.4% | 103% | 102% | 101% | 109%
COC(=O)[C@]12CC[C@@H](C)[C@H](C)[C@@H]1C1=CC[C@@H]3[C@@]4(C)CC(=O)[C@H](O)[C@@]5(C)COC(=C45)C[C@@]3(C)[C@]1(C)CC2 | -66.5% (active) | -74.7% (active) | -73.4% (active) | -74.7% (active) | -51.8% (active) | -83.2% (active) | -76.3% (active) | -60.4% (active) | -76.5% (active) | -80.6% (active)
O=C1/C(=C/c2ccc(O)cc2)Oc2ccc(Cl)cc21 | 71.4% | 68.8% | 82.8% | 85.6% | 79.6% | 67.1% | -65% (active) | 79.7% | 71.4% | 109%
CCCCn1c(=O)[nH]c2c(c1=O)C(c1ccc(Cl)cc1)c1c([nH]c(=O)n(CCCC)c1=O)N2 | 90% | 96.3% | 91.6% | 90.4% | 106% | 90.4% | 83.3% | 87.8% | 93.4% | 105%
CCOC(=O)Cn1nnc(-c2ccc(OCc3ccccc3F)cc2)n1 | 89% | 103% | 98.7% | 87.1% | 102% | 75.5% | 52.3% | 90.8% | 97.2% | 103%
